Laboratory results reported in the supplement of paper PMC11577813, “Eurasian spruce bark beetle detects lanierone using a highly expressed specialist odorant receptor, present in several functional sensillum types” (BMC Biology, 2024).
± gives the standard deviation of the averaged measurements.

System: ipsdienol A-neuron OSN class
Test: net action potential response of A-neuron (blank-subtracted) (spikes/s (Hz)); higher = stronger excitation
Conditions: 10 µg on filter paper; neuron: A neuron (large spike amplitude)
Experimental: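 Single sensillum recordings from antennal olfactory sensilla of live adult Ips typographus. Each compound was 10 µg in paraffin oil on filter paper, delivered as a 0.5 s puff. Net response = spikes in the first 0.5 s of response minus the 0.5 s pre-stimulus count, doubled to give Hz, with blank response subtracted. Values are for the large-spike A-neuron class of each of seven sensillum types that co-house the lanierone B-neuron; N = 1-4 sensilla, averaged.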

CCCCCCO [1-Hexanol] and CCCCCC(O)CC (racemic) [(±)-3-Octanol] are within error of each other in “net action potential response” value: -5.33 ± 5.8 for the first, -0.667 ± 5 for the second.

CC(C)[C@@]12CC[C@@](C)(O)[C@@H]1C2 [(+)-trans-4-Thujanol] and CC12CCC(CC1=O)C2(C)C (racemic) [(±)-Camphor] are within error of each other in “net action potential response” value: -4 ± 4 for the first, -0.667 ± 5 for the second.

OCCc1ccccc1 [2-Phenylethanol] and CC(=O)OCc1ccccc1 [Benzyl acetate] are within error of each other in “net action potential response” value: -2.67 ± 3.1 for the first, -0.667 ± 5 for the second.

CC(C)CCO [3-Methyl-1-butanol] and C=CC(=C)C[C@@H](O)CC(C)C (racemic) [(±)-Ipsenol] are within error of each other in “net action potential response” value: 0.667 ± 4.2 for the first, 19.3 ± 15 for the second.

CC1=C[C@@H](O)[C@H]2C[C@@H]1C2(C)C [(-)-trans-Verbenol] and CC1=CCC2CC1C2(C)C (stereo not drawn) [(-)-α-Pinene] are within error of each other in “net action potential response” value: 0.667 ± 3.1 for the first, 1.33 ± 2.3 for the second.

C=Cc1ccc(OC)cc1 [4-Vinyl anisole] and COc1ccc(C)cc1 [4-Methyl anisole] are within error of each other in “net action potential response” value: 2 ± 6 for the first, 4 ± 2 for the second.

C=C1CCC2CC1C2(C)C (stereo not drawn) [(-)-β-Pinene] and C=C1[C@@H]2CC[C@@H](C2)C1(C)C (racemic) [(±)-Camphene] are within error of each other in “net action potential response” value: 2.67 ± 1.1 for the first, 0 ± 2 for the second.

CC1=CC(C)(C)C=C(O)C1=O [Lanierone] and CC1=CC(=O)[C@@H]2C[C@H]1C2(C)C [(-)-Verbenone] are within error of each other in “net action potential response” value: -3.33 ± 6.4 for the first, 2 ± 2 for the second.

CC/C=C/CCO and CC/C=C\CCO are within error of each other in “net action potential response” value: 0.667 ± 3.1 for the first, 0 ± 2 for the second.

Going from C=CC(=C)CC(O)C=C(C)C (racemic) [(±)-Ipsdienol] to CC(C)=CCC/C(C)=C/C=O [Citral (E/Z mix)], the “net action potential response” value falls from 116 ± 12 to 1.33 ± 1.1.

COc1ccc(C)cc1OC [3,4-Dimethoxytoluene] and CCc1ccc(O)c(OC)c1 [4-Ethylguaiacol] are within error of each other in “net action potential response” value: 0.667 ± 1.1 for the first, 0 ± 8 for the second.

CC1=CCC2C(C1)C2(C)C (single isomer, unassigned; (+)) [(+)-3-Carene] and CC1=CCC2CC1C2(C)C (stereo not drawn) [(+)-α-Pinene] are the same in “net action potential response” value: 2.67 ± 5.8 for the first, 2.67 ± 1.1 for the second.

C[C@@H]1C(=O)C[C@H]2C[C@@H]1C2(C)C [(+)-Isopinocamphone] and C[C@H]1C(=O)C[C@H]2C[C@@H]1C2(C)C [(-)-Pinocamphone] are within error of each other in “net action potential response” value: 0 ± 5.3 for the first, -2.67 ± 1.1 for the second.

C=CC(O)CCCCC (racemic) [(±)-1-Octen-3-ol] and CCC/C=C/C=O [(E)-hex-2-enal] are the same in “net action potential response” value: -0.667 ± 2.3 for the first, -0.667 ± 1.1 for the second.

Compared with CC1=CCC(=C(C)C)CC1 [Terpinolene], C=C(C)[C@@H]1CC=C(C)CC1 [(-)-Limonene] is higher in “net action potential response” value: 1.33 ± 1.1 for the first, 5.33 ± 1.1 for the second.

c1ccc2c(c1)CCO2 [2,3-Dihydrobenzofuran] and C=Cc1ccccc1 [Styrene] are within error of each other in “net action potential response” value: 4 ± 7.2 for the first, 0 ± 2 for the second.

C[C@]12CCC[C@](C)(OC1)O2 (racemic) [(±)-Frontalin] and CC[C@H]1O[C@]2(C)CCC[C@H]1O2 (racemic) [(±)-exo-Brevicomin] are within error of each other in “net action potential response” value: 2 ± 3.5 for the first, -2.67 ± 5 for the second.

CCC1CCC2(CCCO2)O1 (racemic) [(±)-Chalcogran] and CC1(C)C2CC=C(CO)C1C2 (racemic) [(±)-Myrtenol] are within error of each other in “net action potential response” value: 1.33 ± 2.3 for the first, 0.667 ± 3.1 for the second.

C=CC(C)(C)O [2-Methyl-3-buten-2-ol] and CC(=O)OC/C=C(\C)CCC=C(C)C [Geranyl acetate] are within error of each other in “net action potential response” value: 0 ± 4 for the first, 2 for the second.

COc1ccccc1 [Anisole] and CC1=CCC(C(C)C)=CC1 [γ-Terpinene] are within error of each other in “net action potential response” value: 2.67 ± 1.1 for the first, 2 ± 8.7 for the second.
